Screening results deposited in PubChem by several laboratories.
PLK1 inh = blocks human PLK1 kinase activity. P53350. recombinant PLK1 kinase, TR-FRET peptide phosphorylation. inhibition, % at 10 µM. actives 0.53% (n = 97,000);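 active = inhibition of 50% or more in the single-concentration screen; inactive = inhibition below 50%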;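 also: 0% = DMSO max control and 100% = H-89 dihydrochloride min control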
CYP2C9 inh = blocks human cytochrome P450 2C9. actives 20% (n = 96,000). P11712. CYP2C9 Supersomes, luciferin-H conversion, luminescence. inhibition, % at 5 µM;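 active = blocking of liver enzyme CYP2C9 beyond about 50% at 5 µM, limit read from the data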
Target sequence (P11712 whole entry, looked up): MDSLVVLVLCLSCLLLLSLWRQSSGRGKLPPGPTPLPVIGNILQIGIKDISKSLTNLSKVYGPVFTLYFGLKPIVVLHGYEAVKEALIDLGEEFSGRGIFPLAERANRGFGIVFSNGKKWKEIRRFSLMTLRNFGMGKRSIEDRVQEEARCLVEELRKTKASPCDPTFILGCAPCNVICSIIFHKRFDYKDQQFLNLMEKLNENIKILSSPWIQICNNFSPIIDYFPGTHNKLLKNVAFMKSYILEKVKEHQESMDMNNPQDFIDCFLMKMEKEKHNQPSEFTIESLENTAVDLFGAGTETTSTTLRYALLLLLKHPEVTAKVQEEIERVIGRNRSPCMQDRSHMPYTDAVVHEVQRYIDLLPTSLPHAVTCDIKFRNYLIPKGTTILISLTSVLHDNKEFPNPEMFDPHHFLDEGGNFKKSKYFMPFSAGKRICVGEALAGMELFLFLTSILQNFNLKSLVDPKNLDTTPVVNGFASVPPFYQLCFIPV
Plk1 PBD FP = inhibitors of human Plk1 polo box domain binding; P53350; actives 0.13% (n = 97,000); AID 693; inhibition, %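 (tested at about 20 µM)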; Plk1 PBD phosphopeptide binding, fluorescence polarization; in the data active = inhibition above about 34%, passing the limit was not always enough
CYP2C19 inhib = human CYP2C19 inhibition. P33261. CYP2C19 Supersomes, luciferin-H EGE luminescence, 30 min. inhibition, % at 5 µM. actives 21% (n = 96,000). AID 778;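 active = CYP2C19 inhibition above a set limit at 5 µM in the primary screen, cut at about 50% in these data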;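 also: plate controls were negative control wells for no effect and 2.5 mM tranylcypromine positive control for full effect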
CYP2C19 activ = increases human CYP2C19 enzyme activity; recombinant CYP2C19, luciferin-H EGE luminescence; stronger effect = higher value; 0 = fully inhibited enzyme, 1 = untreated enzyme; activation factor at 5 µM; P33261; 96,000 tested, under 10 active;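 active = activation factor of at least 2 at 5 µM in the primary screen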;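 also: 0 = wells with 2.5 mM tranylcypromine and 1 = vehicle-only wells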
CYP2C9 act = CYP2C9 (human) activation. activation factor at 5 µM. P11712. actives 1.4% (n = 96,000). recombinant CYP2C9, luciferin-H conversion, luminescence; stronger effect = higher value; factor 1 = untreated enzyme, 0 = blocked. AID 1024;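 active = activation factor of 2 or more for CYP2C9 at a 5 µM dose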;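 also: 0 = sulfaphenazole-blocked wells and 1 = vehicle-only wells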
Active calls of the source: *; . = no result shown. A selection: hits, their analogues and other compounds. The true share with any hit is near 28%.

SMILES	PLK1 inh	CYP2C9 inh	Plk1 PBD FP	CYP2C19 inhib	CYP2C19 activ	CYP2C9 act
CCOC(=O)c1sc(/N=C/c2c(C)[nH]n(-c3ccccc3)c2=O)c(C#N)c1C	-8	28	-89	-10	1.1	0.7
Cn1c(N)c(C(=O)COC(=O)C2(c3cccc(F)c3)CCCC2)c(=O)n(C)c1=O	-5	36	-14	19	0.8	0.6
CCC(=O)Nc1c2c(nn1-c1ccc(C)cc1C)CSC2	-10	27	-14	46	0.5	0.7
COc1ccc(C(=O)c2ccc(OC)c3cccc(O)c23)cc1OC	-5	84*	-17	50	0.5	0.2
CNC(=O)COC(=O)c1cc(NC(=O)c2ccco2)c(OC)c(OC)c1	-15	54*	19	4	1	0.5
Cn1c(=O)c(=O)n(C)c2cc(S(=O)(=O)Nc3ccc4c(c3)OCCO4)ccc21	-7	54*	-12	-2	1	0.5
CCNc1nc(OC)nc(SCC(N)=O)n1	-13	-24	-6	-10	1.1	1.2
CC1CCCC(C)N1C(=O)CSc1nc2ccccc2s1 (stereo not given)	-10	61*	3	86*	0.1	0.4
CCC(C)[C@@H](C(=O)Nc1ccc(OC)c(OC)c1)N1Cc2ccccc2C1=O (stereo not given in full)	-10	22	-2	44	0.6	0.8
CCOc1ccc(C2CC(c3cccc(OC)c3)Nc3ncnn32)cc1 (stereo not given)	-7	95*	26	79*	0.2	0
Cc1nnc(N2CCOCC2)c2ccccc12	-1	-8	13	-7	1.1	1.1
CCOC(=O)c1sc(=S)n(-c2ccccc2)c1N	-7	.	-11	.	.	.
Cc1ccc(C(=O)NNC(=O)CSc2nnc(-c3ccncc3)n2-c2ccc(C)cc2)cc1	-9	42	-9	38	0.6	0.6
O=C(Cn1nnc(-c2ccccc2)n1)N=Nc1c(O)[nH]c2ccccc12	6	1	18	0	1	1
CCc1ccc2c(c1)/C(=N/N(C)C(=S)NC)C(=O)N2	-12	11	-2	52*	0.5	0.9
COC(=O)c1ccc(NC(=O)CNS(=O)(=O)c2cccs2)cc1	-3	37	-24	65*	0.3	0.6
CCCCSc1nnc(-c2cc(Br)ccc2N)c(=O)[nH]1	-15	48	-3	7	0.9	0.5
CCCCN(N=Nc1nonc1OC)c1nonc1OC	-1	73*	8	85*	0.1	0.3
O=c1nc(N2CCOCC2)ccn1Cc1ccc(Br)cc1	-6	-23	13	-1	1	1.2
CC1CCCC(NC(=O)COC(=O)Cc2ccsc2)C1C (stereo not given)	-11	-48	-24	64*	0.4	1.5
CC1(C)Cc2c(c(N3CCOCC3)nc3sc4c(NCc5ccco5)nnnc4c23)CS1	-6	93*	8	61*	0.4	0.1
COc1ccccc1NC(=O)C(CC(C)C)NC(=O)C1CCCCC1 (stereo not given)	-5	26	18	51*	0.5	0.7
CC(=O)C1=C(C)NC(SCC(=O)c2ccc(F)cc2)=C(C#N)C1c1ccco1 (stereo not given)	-3	80*	-4	98*	0	0.2
c1ccc(CN2CCN(C(c3ccccc3)c3nnnn3Cc3ccccc3)CC2)cc1 (stereo not given)	-15	.	-21	.	.	.
Cc1ccccc1OC(=O)C1C(c2ccccc2)C(C(=O)O)C1c1ccccc1 (stereo not given)	-8	2	14	-6	1.1	1
SMILES	PLK1 inh	CYP2C9 inh	Plk1 PBD FP	CYP2C19 inhib	CYP2C19 activ	CYP2C9 act
Cc1cc(C(=O)OCC(=O)NC(C)(C)C)c2ccccc2n1	-6	-45	20	-7	1.1	1.4
CCCCOC(=O)c1cc(C)nc2ccc(Br)cc12	-11	0	2	0	1	1
CC(C)NC(=O)c1onc(CSc2cccc3ccccc23)c1C(=O)O	-16	95*	-4	32	0.7	0
COc1ccccc1-n1cnnc1SCC(=O)c1ccc[nH]1	-2	41	-8	59*	0.4	0.6
COc1ccccc1OCC(=O)Nc1ccc(S(=O)(=O)Nc2nc(C)cc(C)n2)cc1	-10	70*	-37	38	0.6	0.3
CCC1=NN=C(c2ccc(F)cc2)C(c2c[nH]c3ccccc23)N1O (stereo not given)	-8	.	-15	.	.	.
Cc1ccc(-c2nnc(CSc3nnc(COc4cccc5ccccc45)n3-c3ccccc3)o2)cc1	-13	59*	47*	30	0.7	0.4
CCC12CN3CC(CC)(CN(C1)C3c1ccc(OC(C)C)cc1)C2=O (stereo not given)	-10	20	0	13	0.9	0.8
COC(=O)c1ccccc1NC(=O)COC(C)=O	-4	-3	-8	15	0.8	1
Cc1c(S(=O)(=O)Nc2ccc3c(c2)OCCO3)c(=O)n(C)c(=O)n1C	-5	10	11	23	0.8	0.9
CC1=CC(C)(C)N2C(=O)C3(SCC(=O)N3c3ccc(O)cc3)c3cc(C)cc1c32 (stereo not given)	-5	97*	4	87*	0.1	0
COc1cccc(NS(=O)(=O)c2ccc3[nH]cc(C(=O)NC4CC4)c(=O)c3c2)c1	-17	52*	-23	13	0.9	0.5
O=C(CN1CCCCC1)Nc1cccc(Oc2ccccc2)c1	-8	90*	-14	77*	0.2	0.1
COc1cc2nc(CN3C(=O)c4ccccc4C3=O)oc(=O)c2cc1OC	-13	13	10	14	0.9	0.9
O=C(Nc1nc(-c2ccco2)c(-c2ccco2)s1)C1CC(=O)N(c2ccc3c(c2)OCCO3)C1 (stereo not given)	.	94*	.	71*	0.3	0.1
O=C1CSC(=S)N1Cc1cccnc1	-9	76*	-33	53*	0.5	0.2
Cc1nc2ccc(NC(=O)N3CCSCC3)cc2s1	-11	-25	-5	9	0.9	1.2
O=C1CCCC2=C1C(c1ccco1)Nc1ccc3ccccc3c12 (stereo not given)	1	-5	1	14	0.9	1
COc1ccc(OC)c(NC(=O)CCC(=O)Nc2nnc(C(F)(F)F)s2)c1	-3	74*	7	7	0.9	0.3
CC(C)C1N=C2c3ccccc3N=C(SCc3cc(=O)n4cc(Cl)ccc4n3)N2C1=O (stereo not given)	-4	55*	-27	45	0.5	0.5
Cc1ccc2c(c1)N(Cc1ccc3c(c1)OCO3)C(=O)C(C)O2 (stereo not given)	-9	33	-10	61*	0.4	0.7
COc1ccc(OCc2nc(N)nc(Nc3cccc(C)c3C)n2)cc1	-20	-9	-5	-6	1.1	1.1
O=C(OC1CCOC1=O)c1ccc2ccccc2n1 (stereo not given)	-7	-6	40	-2	1	1.1
Cc1ccc(S(=O)(=O)N(C)c2ccc(OCC(=O)OCc3c(C)noc3C)cc2)cc1	-3	75*	-38	79*	0.2	0.2
CCOC(=O)c1ccc(NC(=O)Cn2cc3c(n2)CCC(C)C3)cc1 (stereo not given)	-10	11	-23	19	0.8	0.9
